Results reported in PubChem BioAssay (NCI).
About 83,000 compounds went through this panel and 20% of them were active in at least one assay; those are over-represented in the sample as a whole.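 Note: values are percent growth. 100 is the growth of untreated cells, values between 100 and 0 indicate rising inhibition; between -100 and 0 indicates cell death.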 A number with no mark means an inactive call. Calls of active or inactive are those of the source. The calls were made as follows: active = growth percent below 10; inactive = the rest.

Each compound was assayed on MDA-MB-468 breast (assay: NCI-60 one-dose screen, 48 h (100 = growth as untreated, 0 = no growth, -100 = all killed)). Conditions: 10 µM unless noted.

Structure (SMILES) | growth
FC(F)(F)c1nc2c(NCc3ccc(-c4ccccc4)cc3)cccc2[nH]1 | 70.2%
CCOC(=O)c1c(C)nc2c(c1N)/C(=C/c1ccc(OC)cc1)C(=O)N2Cc1ccccc1 | 66.7%
COC(=O)/C=C/c1cc(OC)c2c(c1)[C@@H](C(=O)OC)[C@H](c1ccc(OC)c(OC)c1)O2 | 50.9%
C[C@]12CC[C@@H]3c4ccc(OCC(=O)O)cc4CC[C@H]3[C@@H]1CCC2=O | 113%
Cc1c(C(=O)Nc2nc3ccccc3[nH]2)cnn1-c1ccccn1 | 112%
OCCc1ccc(Cl)cc1 | 103%
CC(=O)c1cc2c(N)c(C(=O)Nc3cccc4c3OCCO4)sc2nc1C | 86.1%
COC(=O)[C@]12CCC(C)(C)C[C@H]1[C@H]1C(=O)C[C@@H]3[C@@]4(C)c5c([nH]c6ccccc6c5=O)C(C)(C)[C@@H]4CC[C@@]3(C)[C@]1(C)CC2 | 34.5%
COc1cc(/C=C/C(=O)c2ccc(Nc3nc(NCCO)nc(N4CCOCC4)n3)cc2)cc(OC)c1OC | 2.9% (active)
COc1ccc(/C=C2\CCc3ccccc3C2=O)cc1 | 76.7%
COc1ccc(NC(=O)Nc2ccccc2CNc2nc(Nc3ccc(OCCN4CCCC4)cc3)ncc2Cl)cc1 | -43.5% (active)
O=C1Nc2ccccc2/C1=C/C(=O)c1ccc(N2CCCC2)cc1 | 5.3% (active)
CCOC(=O)C1=C(COCCN)NC(C)=C(C(=O)OC)C1c1ccccc1Cl (stereo not given) | 17%
CCCCCc1cc[n+](CC(=O)c2ccc(Cl)cc2)cc1 | 65.9%
C=CCNC(=O)Cc1c(-c2ccc(OC)cc2)oc2c(OC)c3c(c(OC)c12)OCO3 | 94.9%
Cc1ccc(S(=O)(=O)N(C)CCCCCC(=O)O)cc1 | 108%
CCN(Cc1ccccc1)C1CCN(Cc2cc(Br)ccc2O)CC1 | 25.5%
N#Cc1c(Nc2cccc(Cl)c2)sc(C(=O)c2cc3cc(Cl)ccc3o2)c1N | 100%
CCCCC/C=C/C/C=C/CCCCCCCC1=NC(C)(C)CN1C(C)C | -42.8% (active)
O=c1c2cc(C(F)(F)F)ccc2sc2c(NCCCNCCO)nc3ccccc3c12 | -74.3% (active)

Structure (SMILES) | growth
CCOC(=O)c1sc(NC(=O)c2cc(OC)c(OC)c(OC)c2)nc1C | 92.2%
CC(C)n1nc(C#Cc2cccc(NC(=O)c3cccc(C(F)(F)F)c3)c2)c2c(N)ncnc21 | 8.73% (active)
C=C(CN1CC=CCC1)[C@@H]1CC[C@]2(CO)CC[C@]3(C)[C@H](CC[C@@H]4[C@@]5(C)CC[C@H](O)C(C)(C)[C@@H]5CC[C@]43C)[C@@H]12 | 89.2%
Cc1ccccc1C(=O)NN | 121%
Cn1cnc2c(F)c(Nc3ccc(Br)cc3Cl)c(C(=O)NOCCO)cc21 | 92.5%
Cn1c2nc3ccccc3c-2cc2ccccc21 | 41.3%
COc1cc(N=Nc2ccc(N)cc2)c(OC)cc1N=Nc1ccccc1.[Cl][Zn][Cl] | 118%
FC(F)(F)c1cc(Br)cc(-c2cc(-c3ccc4c(c3)OCCO4)[nH]n2)c1 | 40.6%
COc1ccc(C2=NN(C(=O)c3cc(OC)c(OC)c(OC)c3)C(c3ccc(C#N)cc3)C2)cc1OC (stereo not given) | -25.8% (active)
COc1ccc(Cn2cc3c(c2-c2ccccc2)CCc2cnoc2-3)cc1 | 55.2%
Cc1c(Cl)cccc1C(=O)Nc1nc2c(s1)CN(C(=O)Nc1cccc(C(F)(F)F)c1)CC2 | 16.7%
Nc1nc(-c2cccc3ccccc23)cc2ccccc12 | -4.35% (active)
CC(C)(O)c1cncc(-c2ccc3ncnc(NCc4ccccc4)c3c2)c1 | 64.8%
CCOC(=O)c1cnc2c(C)cccc2c1Nc1ccc(C(C)=O)cc1 | -71.2% (active)
COc1ccc(NC(=O)c2sc3nc(C)c(C(O)c4ccc(OC)cc4)cc3c2N)cc1 (stereo not given) | 24.8%
O=C(Cc1ccc(F)cc1)c1ccccc1 | 127%
CC(C)(C)c1cc(C(=O)Nc2ccc(C(=O)NCCN)cc2)cc(C(C)(C)C)c1 | -39.5% (active)
CCCCCn1sc(=O)n(Cc2ccc(CNC(=O)OCc3ccc4cccc(O)c4n3)cc2)c1=O | -48.1% (active)
CCOC(=O)[C@H](CSSc1ncnc2cc[nH]c12)NC(=O)[C@@H](C)c1ccc2cc(OC)ccc2c1 | 5.8% (active)
COC(=O)c1c2c(c(C)[n+]([O-])c1C)C(=O)C(NCc1ccc(F)c(F)c1)=CC2=O | -26.1% (active)
